# This is one part of a sample in which hits are shown more often than they occur.
# mcGAS RapidFire – blocks mouse cGAS cGAMP production. Q8C6L5. recombinant mouse cGAS, cGAMP by RapidFire MS. inhibition, % at 12.5 µM. 0.18% of 130,000 active;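 active = inhibition of cGAS enzyme activity at or above 60%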;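 note: enzyme stimulated by 45 bp dsDNA with ATP and GTP substrates; cGAMP share of summed cGAMP plus half ATP and half GTP signals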
# Target sequence (Q8C6L5 whole entry, looked up): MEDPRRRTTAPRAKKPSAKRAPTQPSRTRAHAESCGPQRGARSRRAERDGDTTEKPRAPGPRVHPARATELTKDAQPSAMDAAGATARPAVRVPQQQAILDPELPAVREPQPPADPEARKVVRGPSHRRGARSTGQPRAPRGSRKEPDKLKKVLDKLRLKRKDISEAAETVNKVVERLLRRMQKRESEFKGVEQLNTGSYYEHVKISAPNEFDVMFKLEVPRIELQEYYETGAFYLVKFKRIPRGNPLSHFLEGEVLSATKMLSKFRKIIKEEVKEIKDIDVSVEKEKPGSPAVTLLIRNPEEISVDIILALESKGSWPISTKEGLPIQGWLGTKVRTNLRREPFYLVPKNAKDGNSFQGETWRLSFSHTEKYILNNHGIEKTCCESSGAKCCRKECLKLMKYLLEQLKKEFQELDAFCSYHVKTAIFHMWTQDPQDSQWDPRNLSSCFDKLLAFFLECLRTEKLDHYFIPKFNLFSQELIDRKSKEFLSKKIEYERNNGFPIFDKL
# * hit, by the source's call.
SMILES,mcGAS RapidFire
CC1=C(c2ccccc2)[N+](=O)C(C)(c2ccc(Br)cc2)N1[O-] (stereo unspecified),73.3*
O=c1c(-c2ccc(O)cc2)coc2cc(O)ccc12,-4.2
N#CC(=Cc1ccc([N+](=O)[O-])o1)c1nc(C2CC2)cs1,-15.8
CC1C(c2ccccc2)=[N+]([O-])C(C)(c2ccc(F)cc2)N1O (stereo unspecified),-8.6
Cc1cc(=O)oc2c(-c3cc(-c4cccs4)nc(N)n3)c(O)ccc12,-5.8
Cc1cccc(C(C(=O)NCc2nc(C)cc(C(F)(F)F)n2)N(C)C)c1 (stereo unspecified),-12.1
CCc1cc(=O)[nH]c2n[nH]c(=S)n12,9.3
O=C(CN1CCOc2ccccc2C1)NCCS(=O)(=O)N1CCCC1,71.0*
Cc1cc2n(c1)CCn1c(C)ccc1-2,-1.7
Cc1cc(O)c(C=O)c2c1C(=O)Oc1c(C)c(O)c3c(c1O2)C(O)OC3=O (stereo unspecified),84.6*
CCC(C)[n+]1c(C)cc(C=C2Sc3ccccc3N2CC)cc1C (stereo unspecified),-10.4
N#Cc1c(C2CCOC2)cc(-c2ccc(O)cc2)nc1N (stereo unspecified),-14.1
O=C1NC(=O)C2(CCN(C(=O)C3CC3C3CCCCC3)C2)N1 (stereo unspecified),-4.9
O=C1OC(c2ccccc2)OC(=O)C1=C/C=C/c1ccccc1 (stereo unspecified),88.0*
CCOC(=O)N1CCN([C@H]2CN(C(=O)c3ccc(OC)cc3)C[C@@H]2O)CC1,-9.6
C/C(=N\N1CCN(C)CC1)c1c(C(F)(F)F)[nH]n(-c2nc3ccccc3s2)c1=O,-2.3
COc1cc(C=C2SC(=S)NC2=O)cc(OC)c1OC,20.7
Cc1nn2cc(CNC(=O)CN3CCOc4ccccc4C3)nc2s1,-16.5
Cc1cc(O)c(C2=Nc3cc(C(F)(F)F)ccc3SC(c3ccc(O)c([N+](=O)[O-])c3)C2)c(=O)o1 (stereo unspecified),66.6*
O=S(=O)(CCNCc1cccs1)N1CCc2ccccc21,-14.8
Cc1oc2ccccc2c1C#N,-7.4
COC(=O)Cn1c(=O)c2c(nc3n(-c4ccc(N(C)C)cc4)c(C)cn23)n(C)c1=O,-5.4
Cc1nn(-c2c(Cl)cc(Cl)cc2Cl)c(C)c1C(=O)NCCC(=O)OC(C)(C)C,-7.9
CC(=O)C1(C)N(O)C(C)(C)C(c2ccc(Cl)cc2)=[N+]1[O-] (stereo unspecified),-0.7
CC(c1ccc(F)cc1)N1CCN(S(=O)(=O)N(C)C)CC1 (stereo unspecified),-29.4
SMILES,mcGAS RapidFire
COc1cccc(COC2CCCN(C(=O)CCc3ccccc3)C2)c1 (stereo unspecified),-4.0
COC(=O)C1=C(C)NC(C)=C(C(=O)OCCN)C1c1ccccc1C(F)(F)F (stereo unspecified),-7.1
CSC1=C(C#N)C(c2ccsc2)CC(=O)N1 (stereo unspecified),-41.3
O=C(O)c1sc(Br)c(I)c1I,77.8*
O=C(CCS(=O)(=O)C1CCCC1)NS(=O)(=O)c1ccc(Cl)cc1F,8.0
O=C1NC(=S)SC1=Cc1ccccc1Cl,47.7
CC(C)c1cc(=O)n2c(n1)SCC2CC(=O)Nc1cccc(Cl)c1Cl (stereo unspecified),-4.4
O=C(CCc1nc2ccccc2[nH]1)N1CCc2c(ncnc2N2CCOCC2)C1,-10.4
CCOC(=O)c1c(NC(=O)CSc2nnc3ccccn23)sc(C(C)=O)c1C,23.7
O=c1c(=Cc2ccccc2I)sc2nc3ccccc3n12,-2.6
N#CC(=Cc1ccc(Br)cc1)c1nnc2n1CCCCC2,60.4*
O=C(Nc1ncc([N+](=O)[O-])s1)c1ccc(=O)n(Cc2ccc(F)cc2)c1,9.0
Cc1c(C(=O)N(C)Cc2ccc(F)cc2)sc(=O)n1CC(=O)c1ccc(N2CCCC2)cc1,-4.4
Cc1ccc2n1CCn1cc(-c3ccccc3)cc1-2,77.4*
C/C(=C1\C(=O)N(c2nc3ccccc3s2)N=C1C(F)(F)F)N1CCN(c2ccccc2)CC1,65.8*
FC(F)Oc1ccc(Br)cc1C=C1CCC=C1N1CCOCC1,-8.5
O=C1C=CC(=O)N1c1ccccc1,-6.4
N=C1/C(=C/c2cccs2)C(=O)N=C2SC(Cc3ccccc3)=NN12,-10.8
CCOC(=O)CC1CCCCN1C(=O)c1cn(CCCc2ccccc2)nn1 (stereo unspecified),-11.6
Cc1cccc(CN2CCN(C(=O)c3n[nH]c(=O)c4ccccc34)CC2)c1,-6.5
O=c1c(-c2ccccc2)coc2cc(O)cc(O)c12,86.0*
O=C1C2C3C=CC(C3)C2C(=O)N1c1ccccc1 (stereo unspecified),-3.6
O=C1/C(=C\c2cccnc2)CSc2ccc(Br)cc21,5.8
COc1cc(C(=O)N(C)Cc2nonc2C)ccc1OC1CCN(C2CCCC2)CC1,-0.6
O=C(c1cccs1)N1CCC(c2nc3cc(Cl)ccc3s2)CC1,-9.4
Cc1ccc(-c2c(C)sc3nc(CN(C)Cc4ccccc4C)[nH]c(=O)c23)cc1,-5.9
O=C(c1n[nH]c(C2CC2)c1Cl)N1CCN(S(=O)(=O)c2ccccc2)CC1,-36.9

# Bioassay records: PubChem BioAssay, Fisher Drug Discovery Resource Center
